Compound activity from PubChem.
PNC inhibitor = High Content Assay for Compounds that inhibit the Assembly of the Perinucleolar Compartment. hit rate 3.1% among 140,000. activity change (PNC), negative = inhibition, % at 10 µM. PC3M PTB-GFP, PNC prevalence imaging, 16 h; stronger effect = lower value. AID 2417, 2010;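 active = readout at or below -70, meaning at least 70% loss of cells showing the perinucleolar compartment, a nuclear body marking cancer cells; inconclusive = readout between -30 and a set limit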;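 note: plate controls were DMSO wells for no effect and camptothecin positive control wells for full effect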
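PC3M cells stably expressing PTB-GFP, 750–1000 cells/well, treated 16 h at 37 °C with compound (23 nl of library stock), in duplicate. After paraformaldehyde fixation and Hoechst stain, imaged at 20x; PNC prevalence scored by image analysis.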
ALDH1A1 block = qHTS Assay for Inhibitors of Aldehyde Dehydrogenase 1 (ALDH1A1); Aldehyde dehydrogenase 1A1 (Homo sapiens), P00352; Purified ALDH1A1, NADH fluorescence, propionaldehyde substrate; Potency, µM (doses to about 75.3 µM), for inactives: top-dose activity, negative = inhibition, hits mostly inhibitors; hit rate 7.3% among 220,000; AID 1030, 2008;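 note: potency is the fitted concentration of half-maximal effect; plate controls were no enzyme wells and a reference inhibitor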
Target sequence (P00352 whole entry, looked up): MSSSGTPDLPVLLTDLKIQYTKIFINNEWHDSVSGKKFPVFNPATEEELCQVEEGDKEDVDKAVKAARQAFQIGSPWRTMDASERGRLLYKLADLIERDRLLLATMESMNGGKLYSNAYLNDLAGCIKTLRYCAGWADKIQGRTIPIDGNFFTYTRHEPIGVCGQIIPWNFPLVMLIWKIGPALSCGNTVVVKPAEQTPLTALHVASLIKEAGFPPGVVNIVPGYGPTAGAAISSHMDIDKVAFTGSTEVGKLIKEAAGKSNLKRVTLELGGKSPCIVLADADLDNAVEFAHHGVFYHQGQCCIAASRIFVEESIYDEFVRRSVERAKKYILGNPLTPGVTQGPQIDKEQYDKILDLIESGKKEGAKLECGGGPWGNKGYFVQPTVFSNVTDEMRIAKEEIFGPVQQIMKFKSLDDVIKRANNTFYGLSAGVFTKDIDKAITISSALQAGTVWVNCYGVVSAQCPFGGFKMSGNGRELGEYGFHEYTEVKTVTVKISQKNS
HPGD inh = qHTS Assay for Inhibitors of HPGD (15-Hydroxyprostaglandin Dehydrogenase) | hit rate 4.3% among 150,000 | Potency, µM, without a hit: top-dose activity change, negative = inhibition, usual class: inhibitors | purified HPGD, NADH fluorescence kinetic, PGE2 substrate; note: potency is the fitted concentration of half-maximal effect
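NADH formation kinetics: reaction with 30 uM PGE2 and 1 mM NAD+ (final), 20 nM enzyme, Tris-HCl pH 8 with Tween 20, after 15 min compound preincubation at room temperature. Fluorescence change, last versus first of five reads.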
* hit, by the source's call; ? = inconclusive; / = no result given; [ ] = another dose, or the depositor's remark. Shown are actives, neighbours in structure and some others; about 11% of the full set was active somewhere. Unless noted, calls come from the whole dose curve; as a rule, active = well fitted inhibition curve with a large enough effect (not every such curve was filed as active); inconclusive = small, poorly fitted or top-dose-only effect, or another doubt; inactive = no such curve, though single readings can be large or run the other way. Unless noted, % is set by controls: 0 for no effect and ±100 for the full control effect.

SMILES	PNC inhibitor	ALDH1A1 block	HPGD inh
COc1cccc(C(=O)C(C#N)=C(SC)SC)c1	/	7.08µM*	/
O=C(CN1CCN(S(=O)(=O)c2ccc(Cl)cc2)CC1)Nc1ccc2c(c1)OCCO2	2.3	?	-1.0%
CC(=O)c1cc(CC=C(C)C)c(O)c(CC=C(C)C)c1O	-7.4	14.5%	-18.4%
COC(=O)c1ccc(CSc2nnc(-c3ccncc3)n2Cc2ccccc2)o1	-3.1	25.1µM*	/
C=CCN(CC=C)S(=O)(=O)c1ccc(NC(=O)COc2ccccc2OC)cc1	-87.6*	10.3%	-3.2%
Cc1ccc(NC(=O)COC(=O)/C=C/c2cccs2)c(C)c1	-18.3	5.4%	-23.4%
CCn1c2ccccc2c2cc(NC(=O)c3ccc(Br)o3)ccc21	?	2.24µM*	4.47µM*
COc1ccc(-c2csc(NC(C)=O)n2)cc1OC	34.8	?	-16.0%
CCOC(=O)C1CCN(C(=O)CCCN2C(=O)c3ccccc3C2=O)CC1	-27.0	?	-10.8%
CC(=O)NCCn1c(SCC(=O)NCCC2=CCCCC2)nc2ccccc2c1=O	?	-6.4%	-7.1%
COCCNC(=O)Nc1ccc2c(c1)N(C)C(=O)CS2	-8.7	22.4µM*	-7.2%
O=C(CSc1nnnn1-c1cccc2c1CCCC2)N1CCOCC1	-19.4	7.94µM*	?
CCN(C(=O)COC(=O)CNC(=O)c1ccc(C)c(C)c1)C1CCS(=O)(=O)C1 (centres undefined)	-121.5*	25.1µM*	-12.1%
O=c1c2c(n3cnnc3n1-c1ccccc1)-c1ccccc1CC21CCCC1	19.1	?	-6.6%
Cn1nc(C(F)(F)F)c(C(=O)Nc2ccc(C(F)(F)F)cc2)c1Cl	22.2	3.6%	-15.0%
C=CC1=C2C=C(C3CC3)N(c3ccc(OC)cc3)C=C2C(=O)C(C)(OC(=O)c2ccco2)C1=O (centres undefined)	/	10.3%[13.5 µM]	-7.7%
C#CCOCCOCCOCCNc1nc(N2CCN(C(=O)[C@H](CCCCN)n3cc(C(N)[C@H](C)CC)nn3)CC2)nc(N2CCN(C(=O)[C@H](CCC(=O)O)n3cc(C(N)[C@H](C)CC)nn3)CC2)n1 (some centres undefined)	/	22.4µM*	/
CCCn1c(SCC(=O)c2c[nH]c3ccccc23)nnc1-c1ccncc1	-25.7	-0.3%	-9.1%
COc1cccc(/C=C2\SC(=S)NC2=O)c1OS(=O)(=O)c1ccc(NC(C)=O)cc1	39.0	?	25.1µM*
C=CCNC(=O)c1onc(CSc2ccc(C(C)C)cc2)c1C(=O)O	80.5	-10.8%	14.1µM*
O=C(NN1C(=O)c2ccc(-c3ccc4c(c3)C(=O)N(NC(=O)c3cccnc3)C4=O)cc2C1=O)c1cccnc1	/	12.9%	/
COc1ccc(C)cc1-n1nc2ccccc2n1	/	-11.2%	/
Cc1ccc(C(=O)CCC(=O)N2CCN(C(=O)c3ccco3)CC2)cc1	/	22.4µM*	/
CCn1cc(C(=O)OCC(=O)c2cc(C)n(-c3ccc(OC(F)F)cc3)c2C)c(=O)c2ccc(C)nc21	?	10µM*	-7.7%
O=C1N2CCSC2=NC1(Nc1ccccn1)C(F)(F)F (centres undefined)	-12.2	0.2%	-6.3%
SMILES	PNC inhibitor	ALDH1A1 block	HPGD inh
CC(C)CCN(C(=O)Cc1ccc(Cl)c(Cl)c1)c1c(N)n(Cc2ccccc2)c(=O)[nH]c1=O	/	13.0%	/
CCCCOc1ccc(CSCCN=C(N)N)cc1	/	5.4%	/
CCOC(=O)c1c(C)oc2c1c(C(c1cccnc1)N1CCCCC1)c(O)c1ccccc12 (centres undefined)	?	?	-22.4%
Cc1ccc(S(=O)(=O)NC2CCCc3ccccc32)cc1C (centres undefined)	-17.6	10µM*	-21.4%
CCC1SC2=NC(C)=C(C(=O)OCC(C)C)C(/C=C/c3ccccc3OC)N2C1=O (centres undefined)	-6.5	-10.7%	-23.5%
CCC1(c2ccccc2)NC(=O)N(Cc2ccc(C(=O)OC)cc2)C1=O (centres undefined)	-16.6	-1.9%	-6.8%
CC1(c2ccc(Cl)cc2)NC(=O)N(CC(=O)NC(=O)NCc2ccco2)C1=O (centres undefined)	-1.4	-2.8%	1.0%
COc1cccc(Cn2c(=O)c(C)nc3cnc(Oc4cccc(Cl)c4)nc32)c1	/	?	-16.8%
Cc1cc(C)c(C#N)c(SCC(=O)NC2CC2)n1	?	?	-28.8%
C=C1c2ccccc2NC(=O)N1c1ccc(OC)cc1	/	-79.8%	/
COc1ccc2[nH]cc(CC(N)C(=O)O)c2c1 (centres undefined)	/	10.8%	-3.1%
O=C(Cc1cccs1)N1CCN(c2cccc(Cl)c2)CC1	/	6.0%	/
CCOc1ccc(N(CC(=O)N2CCc3ccccc32)S(=O)(=O)c2c(C)noc2C)cc1	-3.3	-1.9%	-7.0%
Cc1cc(N)ccc1-n1c(C)ccc1C	-27.6	10µM*	-7.3%
O=C(O)C1C2CCC(C2)C1C(=O)NCc1ccco1 (centres undefined)	-100.0*	35.5µM*	-14.6%
COc1ccc(-n2nnnc2SCC(=O)N2C(C)CCCC2C)c(OC)c1 (centres undefined)	10.2	-14.4%	-15.2%
COCC(=O)N1CCCC(CNS(=O)(=O)c2ccc(OC)cc2)C1 (centres undefined)	/	-8.4%	/
Cn1c(-c2sccc2OCc2ccc(Cl)cc2Cl)n[nH]c1=S	/	31.6µM*	/
COc1cccc(/C=N/n2c(-c3n[nH]c4c3CCC4)n[nH]c2=S)c1O	12.3	?	?
CN(C(=O)CCc1ccccc1)c1nnc(-c2ccncc2)s1	/	-4.8%	/
COC(=O)c1ccc(CSc2nc(-c3ccccc3)cs2)o1	14.5	-3.7%	-28.2%
CCOC(=O)c1sc(N/N=C/c2cccc(C)c2)nc1C	?	-0.9%	-13.0%
NC(=O)c1ccccc1N/C=C/C(=O)c1ccc(F)cc1	?	?	-20.9%
NC(=O)CCn1nc(-c2ccccc2)c2ccccc2c1=O	5.6	-14.2%	-7.4%
Cc1ccccc1CN1CCSc2sccc2C1=O	/	5.7%	/
SMILES	PNC inhibitor	ALDH1A1 block	HPGD inh
CC1CCCC(NC(=O)COC(=O)CCSc2ccccc2)C1C (centres undefined)	/	-14.6%	/
CC12CCC(CC1=O)C2(C)C (centres undefined)	/	7.08µM*	-10.2%
S=c1[nH]nc(Cc2cccs2)n1-c1cccc2ccccc12	-6.2	-4.8%	25.1µM*
CC(NC(=O)CCCN1C(=O)c2ccccc2C1=O)c1ccc2c(c1)CCCC2 (centres undefined)	?	?	-11.4%
Cc1ccc(C)c(NC(=O)Cn2nnc(C(=O)NCc3cccs3)c2N)c1	-13.8	10.8%	-4.1%
COCCN(Cc1cc2ccc(C)cc2n2nnnc12)Cc1nnnn1C(C)(C)C	7.0	4.9%	-6.2%
Cc1ccc(OCCSc2nc(N)cc(N)n2)cc1	/	-5.9%	/
CCN(C(=O)c1cnc(N2CCN(c3ncccn3)CC2)c2ccccc12)c1cccc(Cl)c1	35.5	?	?
CCOC(=O)N1CCC(=NNS(=O)(=O)c2cccc([N+](=O)[O-])c2)CC1	22.4	10µM*	-13.5%
O=C(N/N=C(\c1ccccc1)c1cccnc1)C(O)(c1ccccc1)c1ccccc1	-91.9*	?	-7.2%
CSc1ccccc1NC(=O)N1CCCC(C(=O)c2ccc3c(c2)OCO3)C1 (centres undefined)	/	4.3%	/
COc1ccccc1NC(=O)Cn1cnc2c(nnn2-c2ccc(C)cc2)c1=O	/	7.9%	/
O=C(Nc1ccc(N2CCOCC2)c(Cl)c1)c1ccccc1F	0.8	?	15.8µM*
c1ccc2c(c1)OCC(c1nnc3sc(-c4cnccn4)nn13)O2 (centres undefined)	-21.5	8.91µM*	25.1µM*
C=CCN1CCN(C(CC(C)C)c2nnnn2CCOC)CC1 (centres undefined)	?	-4.8%	-2.2%
O=C(O)CCC(=O)N1CCc2cc(S(=O)(=O)N(CCc3ccccc3)Cc3ccccc3)ccc21	-19.6	?	-6.6%
